Experimental data taken from PubChem BioAssay AID720513 (Broad Institute, 2013).
The campaign covered roughly 2,100 compounds. About 480 (23%) were called active. Roughly 5% stayed inconclusive and do not appear here.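 Rule for the calls: active = fitted curve reaches 40% activation at or below the top valid concentration, in every replicate test; inconclusive = replicate tests disagree on the call; inactive = the rest, including activity in the opposite direction.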 Not all results are given here. Entries with a potency or affinity are not part of this list.

Experiment: PGC1a acetylation increase, cellular AlphaLISA – cell-based, cherry-picked samples, set 6, dose response (AID 720513);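 note: cells made to overexpress flag tagged PGC1a plus GCN5 acetyltransferase by viral infection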
Settings: U2OS PGC1a acetylation AlphaLISA, overnight, 0 = neutral, -100 = inhibitor control; series mostly up to 19.5 µM; activation (acetylation increase): at the top concentration

Activation (acetylation increase), inactive:
C[C@H](CO)N1C[C@H](C)[C@H](CN(C)Cc2ccccc2)Oc2cc(Br)ccc2S1(=O)=O -7.01%
C[C@H]1CN([C@@H](C)CO)S(=O)(=O)c2ccc(Br)cc2O[C@H]1CN(C)S(C)(=O)=O 2.73%
COc1ccccc1C(NC(C)=O)c1cc(Cl)c2cccnc2c1O (stereo not given) 10.3%
CC(c1ccco1)N(C(=O)c1cc(Cl)cc(Cl)c1)c1ccccn1 (stereo not given) 27.1%
Cc1ccc(CN(C(=O)Cn2nnc3ccccc32)C(C(=O)NCc2ccco2)c2cccs2)cc1 (stereo not given) -24.9%
CC(=O)c1cccc(-c2ccnc3c2CC(C(=O)NCc2ccco2)O3)c1 (stereo not given) 4.41%
C[C@H](CO)N1C[C@H](C)[C@H](CN(C)S(=O)(=O)c2cn(C)cn2)OCCCC[C@H](C)Oc2ccc(NC(=O)Nc3cccc4ccccc34)cc2C1=O -7.46%
Clc1ccc(C(c2ccccc2Cl)C(Cl)Cl)cc1 (stereo not given) 6.49%
CC(C)Cc1nn2c(=O)cc(O)nc2s1 16.5%
Cc1ccc(S(=O)(=O)C(NC(=O)c2ccccc2)=C(Cl)Cl)cc1 32.9% [at 10 µM]
Cc1ccc(C(CC(=O)O)NC(=O)CCNC(=O)c2ccco2)cc1 (stereo not given) 29.7%
Cc1cc(OCC(=O)O/N=C(\N)c2ccccc2)cc(C)c1Cl 4.64%
CC(C)CC#Cc1ccc2c(c1)O[C@H](CN(C)Cc1ccccc1)[C@@H](C)CN([C@H](C)CO)S2(=O)=O -68.5%
COc1cc(-c2cnc3c(NC=O)cc(-c4ccccc4)cn23)cc(OC)c1OC -13.1%
COc1cc(-c2cnc3c(NC=O)cc(-c4ccccc4Cl)cn23)cc(OC)c1OC 6.09%
O=C(O)c1cccc(N2C(=O)CSC2c2c(F)cccc2Cl)c1 (stereo not given) 15.6%
Cc1cc(C)c(NC(=O)c2ccc(S(=O)(=O)N(C)C)cc2)c(C)n1 -8.4%
CN(C)c1ncnc2c1ncn2C1OC(CO)C(O)C1O (stereo not given) -12.4%
OC[C@@H]1CN(Cc2ccccc2)C[C@H](n2cnc3c(NCc4ccco4)ncnc32)O1 -12.2%
CS(=O)(=O)N1CCCC(C(=O)NCc2ccccn2)C1 (stereo not given) 0.592%
COc1ccc(CN(C)C[C@@H]2OCCCC[C@H](C)Oc3ccc(NS(C)(=O)=O)cc3C(=O)N([C@@H](C)CO)C[C@@H]2C)cc1 7.45%
C[C@@H]1CN([C@H](C)CO)C(=O)c2cc(C#CC(C)(C)O)cnc2O[C@H]1CN(C)C(=O)c1ccccc1F 1.87%
COc1ccc(S(=O)(=O)N(C)C[C@H]2Oc3c(NS(=O)(=O)c4ccc(C)cc4)cccc3C(=O)N([C@H](C)CO)C[C@H]2C)cc1 9.63%
Cc1noc(C)c1NC(=O)N(C)C[C@H]1Oc2c(NC(=O)c3nc4ccccc4s3)cccc2C(=O)N([C@H](C)CO)C[C@H]1C 20.6%
Cc1ccc(-c2cnc3c(c2)C(=O)N([C@@H](C)CO)C[C@@H](C)[C@H](CN(C)C)O3)cc1 16.7%
Cc1nn(C)c(C)c1N1C(=O)c2cccc3c(Br)ccc(c23)C1=O -20.6%
CCC(=O)N1C[C@H](C)[C@@H](OC)CN(C)C(=O)c2cc(NC(=O)Nc3cccc(F)c3)ccc2OC[C@H]1C 4.06%
C[C@H](CO)N1C[C@H](C)[C@@H](CN(C)Cc2ccc(Oc3ccccc3)cc2)Oc2ccc(N(C)C)cc2CC1=O 22.7%
O=C(O)CSCC(=O)NCc1ccc(Cl)cc1Cl -3.56%
Cc1cc(Br)ccc1NC(=O)CN(C)C(=O)CCSc1ccc(F)cc1 34.7%
CC(=O)CS(=O)(=O)c1ccc(Oc2ccc(S(=O)(=O)CC(C)=O)cc2)cc1 35.2%
Cc1ccc(S(=O)(=O)N2CCN(C(=O)N3CCOCC3)CC2)cc1C 3.69%
COc1ccccc1N1CCN(c2ccc(-c3ccccc3)nn2)CC1 -19.4%
Cn1c(CO)cnc1SCC(=O)c1ccc(Cl)cc1 6.9%
CCN(CC)C(=O)CSc1nnc(-c2cccnc2)n1Cc1ccccc1 -13.3%
Cc1ccc(S(=O)(=O)NC2=NCCCCC2)cc1 -11%
Cc1ccc(S(=O)(=O)N[C@H]2C=C[C@@H](CC(=O)NCCN3CCCCC3)O[C@H]2CO)cc1 9.77%
Cc1ccc(S(=O)(=O)N[C@H]2C=C[C@H](CC(=O)NCCN3CCCCC3)O[C@H]2CO)cc1 13.8%
Cc1ccc2c(Cl)cc(Cl)c(OCc3c(C)noc3C)c2n1 24%
COc1ccc(-n2c(SCC#N)nnc2-c2cccnc2)cc1 -52.4%
COc1ccc(-c2cc(-c3ccccc3)c(C#N)c(S(C)=O)n2)cc1 (stereo not given) -103%
O=C(CC(C(=O)O)c1c[nH]c2ccccc12)c1ccccc1 (stereo not given) 26.7%
CN(NC(=O)c1ccccc1)C1=NS(=O)(=O)c2ccccc21 29.7%
COc1ccc(-c2cc(C(F)(F)F)nc(S(C)(=O)=O)n2)cc1 -80.1%
C=CCNS(=O)(=O)c1cccc2cc(C(=O)O)c(O)cc12 -11.3%
CCCCOc1ccc(C(=O)C(CN2CCOCC2)c2ccccc2)cc1 (stereo not given) -71.9% [at 10 µM]
O=C(C=Cc1ccccc1)CC(c1ccccc1)N1CCOCC1 (stereo not given) -65.4%
COC(=O)COc1c(/C=C\c2nc(O)c([N+](=O)[O-])c(=O)[nH]2)cccc1OC 7.96%
COc1cccc(C(=O)Nn2cnnc2)c1OC -11.2%
Cc1ccc(N)cc1S(=O)(=O)N(C)C 34.7%
COc1ccc(C(=O)NCCCSC)cc1OC1CCN(C(C)C)CC1 7.64%
C[C@@H]1CN([C@@H](C)CO)C(=O)c2cc(-c3cccc(C#N)c3)cnc2O[C@H]1CN(C)C(=O)c1ccccn1 -9.58%
Cc1cc(C)c(C#N)c(N2CCN(c3ccccc3)CC2)n1 -14.4%
Cc1cc(S(=O)(=O)Nc2ccc3ccccc3c2)c(C)s1 -23.3%
C=CS(=O)(=O)N(Cc1ccccc1Br)[C@H](CO)Cc1ccccc1 -31.4%
C=CCSc1nccc(-c2cc(Cl)sc2Cl)n1 34.1%
O=C1C(Cl)=C(N2CCOCC2)C(=O)N1CCc1ccccc1 11.4%
O=C(CCC1CCCN(C(=O)c2cc(C3CC3)[nH]n2)C1)N1CCN(c2ccccn2)CC1 (stereo not given) 18.2%
CN(C)c1ccnc2sc(C(N)=O)c(N)c12 -20.8%
Cc1noc(C)c1S(=O)(=O)N(C)C[C@H]1Oc2ccc(NS(=O)(=O)c3cccs3)cc2C(=O)N([C@H](C)CO)C[C@H]1C 9.57%
Nc1cc(N)nc(SCC(=O)Nc2ccccc2N2CCOCC2)n1 -30.2%
CCOc1ccc(/C=C/C(=O)Oc2ccccc2)cc1 -2.16%
CCOC(=O)CS(=O)(=O)c1nc(-c2ccccc2)cc(C(F)(F)F)n1 -100%
CSc1cccc(N2CC(C(=O)NCCN3C(=O)S/C(=C\c4cccnc4)C3=O)CC2=O)c1 (stereo not given) 7.23%
CN(C)C(=O)C[C@@H]1CC[C@@H]2[C@H](COC[C@@H](O)CN2C(=O)C2CCOCC2)O1 -7.2% [at 10 µM]
CC(C)C#Cc1ccc([C@@H]2[C@H]3CN(C(=O)NC4CCCC4)CC(=O)N3[C@H]2CO)cc1 20.8%
Cc1ccccc1OCC(=O)OCC(=O)NCc1ccc2c(c1)OCO2 -2.91%
O=C(CN(Cc1ccc2c(c1)OCO2)C(=O)CNS(=O)(=O)c1ccccc1)NCc1ccco1 6.43%
CC(=O)Nc1cccc(-c2ccnc3c2CC(C)(C(=O)Nc2ccc4c(c2)OCO4)O3)c1 (stereo not given) 13.7%
Cn1c(SC2=CS(=O)(=O)c3ccccc32)nc2ccccc21 -91.8%
CCOC(=O)CNC(=O)OC1CCN2Cc3ccccc3N=C12 (stereo not given) -16.2%
CN(C)CCNc1oc(COc2ccc(-c3ccccc3)cc2)nc1C#N -99.8%
C[C@H](CO)N1C[C@H](C)[C@@H](CN(C)C(=O)c2ccccn2)Oc2ncc(-c3cccc(C#N)c3)cc2C1=O 1.18%
Cc1nc(N(CCO)C2CCCCC2)c2nnn(Cc3ccccc3)c2n1 -1.58%
C[C@H](NC(=O)C[C@H]1CC[C@@H](NC(=O)C2CC2)[C@H](CO)O1)c1ccccc1 -6.11%
C[C@@H]1CCCCO[C@@H](CN(C)C(=O)c2ccncc2)[C@@H](C)CN([C@H](C)CO)C(=O)c2cc(NC(=O)CCCCCC(=O)Nc3ccccc3N)ccc2O1 -5.98%
O=C(CSc1nc2cc(Cl)ccc2s1)NCC1CCCO1 (stereo not given) 4.04%
COc1ccccc1CNC(=O)C[C@@H]1CC[C@@H]2[C@H](COC[C@H](O)CN2C(=O)Nc2ccc(Cl)cc2)O1 32.8%
CN1CCN(C(=O)C[C@@H]2CC[C@@H]3[C@H](COC[C@H](O)CN3CC3CCCCC3)O2)CC1 -4.22%
Cc1ccc(Nc2nc(-c3c(C)nc4ncccn34)cs2)cc1 -31.5%
Cc1cnc(NC(=O)c2nn(C)cc2[N+](=O)[O-])s1 12.9%
C[C@@H]1CN([C@H](C)CO)C(=O)c2cc(NC(=O)Nc3ccc(F)cc3)ccc2O[C@@H](C)CCCCO[C@@H]1CN(C)C(=O)NC1CCCCC1 2%
CCCc1nc2c(=O)n(C)c(=O)nc-2n(C)n1 -98%
COc1ccccc1N=C1NC(=O)/C(=C/c2ccc(N(C)C)cc2)S1 -4.74%
O=C1/C(=C/c2ccccc2[N+](=O)[O-])COc2ccccc21 -86.7%
O=C1C=CCCN1C(=O)/C=C/c1ccccc1Cl -85%
Cn1nc(C(C)(C)C)cc1NC(=O)C1(C)CCN1C(=O)C1(c2ccccc2)CCCC1 (stereo not given) 1.04%
COc1ccc(-c2onc(C)c2-c2ccc(C(=O)OC(C)C)o2)c(O)c1 14.5%
N#Cc1ccc(CCc2ccccc2)[nH]c1=O 2.14%
NS(=O)(=O)c1ccc(-c2ccc(/C=C3\C(=O)Nc4cc(Cl)ccc43)o2)cc1 -10.5%
O=C(Nc1nc2c(s1)CN(Cc1ccccc1)CC2)c1c(F)cccc1F -21.4%
COc1ccc(-c2[nH]ncc2CN(C)C(C)c2ccon2)cc1F (stereo not given) -24.4%
COc1ccc(OC)c(-n2c(-c3ccc(C)cc3)n[nH]c2=S)c1 18.7%
COc1cccc(-n2c(-c3cccc(S(=O)(=O)N(C)C)c3)n[nH]c2=S)c1 -8.6%
COc1cccc(S(=O)(=O)N[C@H]2CC[C@H](CC(=O)NCc3ccc(F)cc3)O[C@@H]2CO)c1 19.6%
COc1ccc2nc(NCc3cccnc3)sc2c1 -12.2%
CCC(C)C(NC(=O)C1CCC(C)CC1)C(=O)NCc1cccnc1 (stereo not given) 28.8%
Cc1ccc(S(=O)(=O)Nc2ccccc2C(=O)NCc2cccnc2)cc1 -21.2%
CCn1cc(C(=O)NCc2cccnc2)c2cc(OC)c(OC)cc2c1=O 12.7%
COc1cccc(Cn2c(NCc3cccnc3)nc3c2c(=O)n(C)c(=O)n3C)c1 -13.5%
